Among the test systems are T-47D breast; BT-549 breast; SW-620 colon; MCF7 breast; HCT-116 colon; HCC-2998 colon; KM12 colon; MDA-MB-435 melanoma.
Holding throughout (assay): NCI-60 one-dose screen, 48 h (100 = growth as untreated, 0 = no growth, -100 = all killed)
Holding throughout (settings): 10 µM unless noted

SMILES strings stand for the structures. Compounds without any hit were thinned out: in the full panel of roughly 83,000, 20% have a hit.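 Each cell line was grown in a 96-well plate and treated with one concentration of compound for 48 hours. Values below 10 were considered active.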 Unmarked numbers belong to inactive results. Activity calls are given as the source filed them.

As to `CC(C)c1cccc(C#N)c1`, the growth is 95.7% in the test on T-47D breast; 102% with BT-549 breast; 107% in the test on SW-620 colon; 95.1% in the test with MCF7 breast; 101% in the test on HCT-116 colon; 102% with HCC-2998 colon. For the same compound, in the test with KM12 colon, the growth was 111%.

On to `COc1cc2ccc(C(C)=O)cc2cc1OC`, for which the growth in the test with T-47D breast was 93.1%; in the test on BT-549 breast it was 90.8%; with SW-620 colon, 98.5%; with MCF7 breast, 97.9%; in the test with HCT-116 colon it was 103%; in the test on KM12 colon, 105%.

Turning to `Cn1c(=O)c2c(nc(N/N=C/c3ccccc3Cl)n2C)n(C)c1=O`, the growth is 105% with T-47D breast; 102% in the test with BT-549 breast; 108% in the test on SW-620 colon; 96.2% in the test on MCF7 breast; 97.5% in the test on HCT-116 colon; 140% with KM12 colon.

In the case of `O=C(CC(=O)c1cccc(Cl)c1)c1cccc(Cl)c1`, the growth in the test on T-47D breast is 37.2%; with BT-549 breast, 47.6%; in the test on SW-620 colon it was 30.7%; in the test with MCF7 breast, 25.4%; with HCT-116 colon, 19.8%; in the test on HCC-2998 colon, 35%. Also, in the test with KM12 colon, the growth is 41.9%.

Take `O=C(/C=C/c1ccccc1)c1c[nH]c2ccccc2c1=O`: the growth with T-47D breast is 17.3%; in the test with BT-549 breast it was -4.65% (active); in the test with SW-620 colon, -6.91% (active); in the test with MCF7 breast, 10.6%; in the test on HCT-116 colon, 0.346% (active); in the test with HCC-2998 colon, 51.3%. The growth in the test with KM12 colon was 1.5% (active).

As to `CC1CCCN(CCCCOc2ccc(-c3ccc(C#N)cc3)cc2)C1` (stereo not drawn), the growth is 79.1% in the test with T-47D breast; 85.6% in the test with BT-549 breast; 96.8% with SW-620 colon; 86.4% with MCF7 breast; 87.8% in the test on HCT-116 colon; 86.6% in the test on HCC-2998 colon. The growth in the test with KM12 colon was 96.1%.

Regarding `CN(C)CCCn1c(=O)c2cc([N+](=O)[O-])ccc2c2cnc3[nH]ccc3c21`, the growth with T-47D breast was 86.5%; in the test on MDA-MB-435 melanoma, 67.7%; in the test on SW-620 colon, 33.1%; in the test on MCF7 breast, -12% (active); in the test with HCT-116 colon, 12.4%; in the test with HCC-2998 colon, 60%. For the same compound, the growth in the test on KM12 colon is 47.9%.

As to `CS(=O)(=O)c1ccc(C(=O)N/N=C/c2ccccc2O)cc1`, the growth in the test on T-47D breast was 52.4%; in the test with BT-549 breast, 53%; in the test with SW-620 colon it was 43.3%; in the test on HCT-116 colon it was 29.1%; in the test with HCC-2998 colon it was 47.3%; with KM12 colon it was 34.1%.

On to `CCCCCCCC/C=C\CCCCCCCC(=O)OCCCCCC`, for which the growth with T-47D breast was 102%; with BT-549 breast, 114%; in the test on SW-620 colon, 106%; with MCF7 breast, 105%; with HCT-116 colon, 100%; with HCC-2998 colon, 107%. Further, in the test on KM12 colon, the growth is 102%.

As for `COc1cc2c(=O)n(CCCN(C)C)c3c4cc[nH]c4ncc3c2cc1OC`, the growth in the test with T-47D breast was 63.9%; with BT-549 breast it was 72.5%; with SW-620 colon, 24.9%; with MCF7 breast it was 15.5%; in the test with HCT-116 colon, 16.8%; with HCC-2998 colon, 55.7%. Besides, the growth with KM12 colon was 19.2%.

With `Cc1nn(-c2ccccc2)c2nc3c(nc12)C1=NCCN1C(c1ccc(Cl)cc1)N3` (stereo not drawn), the growth with T-47D breast was 75.1%; in the test on BT-549 breast, 98.3%; with SW-620 colon, 76.6%; in the test with MCF7 breast, 35.3%; in the test on HCT-116 colon, 68.8%; in the test on KM12 colon it was 66%.

As for `FC(F)(F)c1cc(-c2nnc3n2N=C(Cl)CS3)cc(C(F)(F)F)c1`, the growth is 84.5% in the test with T-47D breast; 88.4% in the test with BT-549 breast; 89.7% with SW-620 colon; 94.3% in the test on MCF7 breast; 90.5% in the test on HCT-116 colon; 109% in the test on KM12 colon.

As for `Cc1[nH]c2ccccc2c1C1=CC(=O)C=CC1=O`, the growth is 28.5% in the test with T-47D breast; 38.9% in the test on MDA-MB-435 melanoma; 69.2% in the test on SW-620 colon; 55.3% with MCF7 breast; 82.4% in the test on HCT-116 colon; 98.8% with HCC-2998 colon. Also, in the test on KM12 colon, the growth is 88.2%.

In the case of `Cc1ccc(Nc2cccc3ccccc23)cc1`, the growth was 65.1% in the test on T-47D breast; 29.7% in the test with MDA-MB-435 melanoma; 77.7% in the test with SW-620 colon; 38.4% with MCF7 breast; 80.7% with HCT-116 colon; 88.1% in the test on HCC-2998 colon. Besides, in the test with KM12 colon, the growth is 59.4%.

For the compound `CC(=O)C1CCC2C3CC(C)=C4CC(O)CCC4(C)C3CCC12C` (stereo not drawn), the growth was 100% with BT-549 breast; 109% with MDA-MB-435 melanoma; 118% in the test with SW-620 colon; 100% in the test on MCF7 breast; 90.7% in the test on HCT-116 colon; 98.8% with HCC-2998 colon. Besides, the growth with KM12 colon is 109%.

`COc1ccccc1/C=C/C(=O)CCC(=O)O`: the growth in the test on T-47D breast is 93.1%; in the test with MDA-MB-435 melanoma, 108%; in the test on SW-620 colon, 107%; in the test on MCF7 breast, 102%; in the test on HCT-116 colon, 101%; in the test with KM12 colon, 114%.

For the compound `O=c1c2cc(Cl)ccc2oc2ccc(OCCCCCN3CCCCCC3)cc12`, the growth in the test on T-47D breast is 74.4%; in the test with MDA-MB-435 melanoma, 80.8%; with SW-620 colon it was 84.6%; in the test on MCF7 breast it was 75.3%; in the test on HCT-116 colon it was 57.8%; in the test on HCC-2998 colon, 88.5%. Moreover, the growth in the test with KM12 colon was 84.8%.

Source of the values: PubChem BioAssay (NCI).
